What all share (assay): NCI-60 one-dose screen, 48 h (100 = growth as untreated, 0 = no growth, -100 = all killed)
Common to all, as to conditions: 10 µM unless noted

For test [1], the system named is NCI-H23 lung.
Test [2] deals with NCI-H226 lung.
For test [3], the system named is NCI-H322M lung.
The test system of test [4] is HOP-62 NSCLC.
Test [5] concerns NCI-H460 lung.
In test [6] the test system is HOP-92 NSCLC.
For test [7], the system named is NCI-H522 lung.
In test [8] the test system is A549/ATCC NSCLC.
The subject of test [9] is 786-0 renal.
Test [10] concerns COLO 205 colon.

The panel holds about 83,000 compounds, 20% with a hit somewhere; the sample as a whole holds those more often.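 Compound tested at a single concentration for 48 hours in 96-well plates; a percent growth value below 10 was scored as active.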 A number with no mark means an inactive call. Active and inactive are the calls of the source.

Consider `Cc1cn2c(/C=C3/C(=O)Nc4c3ccc3ccccc43)c(C(F)(F)F)nc2s1`, for which the growth in test [1] is 39.5%; in [2], 53.5%; in [3], 43.2%; in test [4], 27.2%; in test [5] it was 9.31% (active); in test [6], 20.8%. Also, the growth is 5.27% (active) in test [7], 20.1% in [8], 24.8% in test [9] and -49.4% (active) in test [10].
With `CC1=C[C@H]2c3c(c(O)c(O)c4oc(-c5ccccc5)cc(=O)c34)[C@H](c3cc(O)c(O)c4oc(-c5ccccc5)cc(=O)c34)[C@H]2C(C)(C)C1`, the growth was -14.4% (active) in test [1]; -3.14% (active) in test [2]; 6.91% (active) in test [3]; -2.06% (active) in test [4]; -31.8% (active) in test [5]; -10% (active) in test [6]. The growth in test [7] is -12.7% (active); in test [8] it was 2.87% (active); in test [9] it was -22.8% (active); in test [10], 4.64% (active).
Take `COc1ccc(C(=O)c2sc3nc(C)cc(C)c3c2N)cc1OC`: the growth is 74.3% in test [1]; 89.8% in [2]; 87.9% in [3]; 53.4% in test [4]; 67.6% in test [5]; 89.7% in test [6]. The growth in test [7] was -13.1% (active); in test [8], 60%; in test [9] it was 99.5%; in test [10], 102%.
In the case of `CSc1ccc(-c2ccccc(=O)c2O)cc1`, the growth in test [1] was 21.9%; in test [2] it was 16.1%; in test [3], 19.5%; in [4], 3.95% (active); in test [5], 2.89% (active); in test [6], 49.5%. The growth was 24.1% in test [7], 11.5% in test [8], 8.4% (active) in test [9] and 22.6% in [10].
`N#C/C(=C\c1ccc(-c2cc(C(F)(F)F)ccc2Cl)o1)c1nc(-c2ccco2)cs1`: the growth in test [1] is 93.7%; in test [2], 96.2%; in test [3] it was 103%; in test [4], 96.1%; in [5], 102%; in test [6], 101%. The growth in test [7] was 85.3%; in test [8], 108%; in test [9], 104%; in test [10] it was 119%.
Consider `Cn1cc(-c2nonc2-c2cn(C)c3ccc(F)cc23)c2ccccc21`, for which the growth in test [1] is 23.2%; in [2], 5.33% (active); in test [3], 40.2%; in [4] it was 33.1%; in test [5] it was 7.52% (active); in test [6], 54.6%. In addition, the growth in [7] is -8.4% (active); in test [8], 24.5%; in test [9], 34.3%; in test [10], 5.23% (active).
For the compound `O=C1c2ccccc2OC=C(c2ccccc2)N1CCCCNc1ccc(S(=O)(=O)Nc2ncccn2)cc1`, the growth is 101% in test [1]; 91.4% in test [2]; 92.8% in [3]; 90.1% in test [4]; 103% in test [5]; 75.8% in test [6]. Besides, the growth in test [7] is 82.9%; in [8], 81.3%; in [9], 90.6%; in test [10], 114%.
Take `CN1CCN(CCCOc2cccc3nc(Nc4cc(Cl)cc(Cl)c4)ccc23)CC1`: the growth in [1] was 36.7%; in test [2], -10.9% (active); in test [3], 3.59% (active); in [4], 19.8%; in test [5], -37% (active); in test [6], 3.95% (active). The growth in test [7] is -18.3% (active); in [8], 0.988% (active); in test [9] it was 37.3%; in test [10], -67.4% (active).
Regarding `CC(C)c1c(C(=O)c2ccccc2)c(-c2ccccc2)c(-c2ccc(F)cc2)n1CC[C@@H](O)C[C@@H](O)CC(=O)O`, the growth in [1] is 56.8%; in test [2] it was 62.2%; in test [3] it was 58.6%; in test [4], 90.1%; in test [5] it was 87.5%; in [7], 25.9%. For the same compound, the figures for the growth in test [8], in test [9] and in test [10] were 100%, 77.5% and 55.3%, respectively.
With `COc1cc(-c2nn(-c3ccc(Br)cc3)cc2C(=O)O)ccc1O`, the growth in test [1] was 89.5%; in test [2] it was 91.7%; in test [3], 95.3%; in test [4] it was 96.3%; in [5], 103%; in [6], 94.5%. Further, the growth in [7] was 67.7%; in test [8], 105%; in [9], 97.6%; in [10], 109%.

The values are drawn from PubChem BioAssay (NCI).
